Among the data in PubChem BioAssay (NCI) are growth values, retold here.

Compounds without any hit were thinned out: in the full panel of roughly 83,000, 20% have a hit.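 Treatment: one concentration, 48 hours, 96-well format. Scoring: percent growth, with anything below 10 considered active.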 Values without a mark were called inactive. Active and inactive are the calls of the source.

Test systems include NCI-H23 lung; NCI-H226 lung; NCI-H322M lung; HOP-62 NSCLC; NCI-H460 lung; NCI-H522 lung; A549/ATCC NSCLC; 786-0 renal; COLO 205 colon; DU-145 prostate.
What all share (experiment): NCI-60 one-dose screen, 48 h (100 = growth as untreated, 0 = no growth, -100 = all killed)
Common to all, as to settings: 10 µM

Consider `Cc1cc(Cc2cc(C)c(O)c(C)c2)cc(C)c1O`, for which the growth in the assay with NCI-H23 lung was 74.1%; in the assay with NCI-H226 lung it was 96.6%; with NCI-H322M lung, 68.2%; with HOP-62 NSCLC, 49.8%; in the assay on NCI-H460 lung, 29.1%; in the assay on NCI-H522 lung, 28.5%. Besides, the growth is 36.8% with A549/ATCC NSCLC, 56.2% in the assay on 786-0 renal, 104% in the assay with COLO 205 colon and 78.3% with DU-145 prostate.

For the compound `CS(=O)(=O)Nc1ccc(Nc2c3ccccc3nc3cc(N)ccc23)cc1`, the growth in the assay with NCI-H23 lung was 20.5%; in the assay with NCI-H226 lung, -13.9% (active); in the assay on NCI-H322M lung, 42%; in the assay with HOP-62 NSCLC it was 11.9%; in the assay on NCI-H460 lung, 1.01% (active); in the assay with NCI-H522 lung, -11.5% (active). The growth was 11% in the assay with A549/ATCC NSCLC, 2.37% (active) in the assay on 786-0 renal, 51.9% in the assay with COLO 205 colon and 16.9% in the assay on DU-145 prostate.

With `Cc1ccc(NC(=O)NC2CCCCC2)cc1`, the growth with NCI-H23 lung is 108%; with NCI-H226 lung it was 95.5%; with NCI-H322M lung, 92.2%; in the assay with HOP-62 NSCLC, 96.1%; with NCI-H460 lung, 102%; with NCI-H522 lung, 82.8%. Also, the growth is 91.5% in the assay with A549/ATCC NSCLC, 98.6% in the assay with 786-0 renal, 105% with COLO 205 colon and 114% in the assay on DU-145 prostate.

`CSc1nn(-c2ccccc2)c2ncnc(Oc3ccccc3)c12`: the growth in the assay with NCI-H23 lung is 101%; in the assay on NCI-H226 lung, 90.6%; in the assay with NCI-H322M lung, 88.6%; in the assay with HOP-62 NSCLC it was 96.7%; in the assay on NCI-H460 lung it was 103%; in the assay with NCI-H522 lung, 72.6%. Moreover, the growth with A549/ATCC NSCLC is 87.3%; with 786-0 renal, 92.9%; in the assay with COLO 205 colon, 118%; with DU-145 prostate it was 101%.

As for `O=C(Nc1nc(-c2ccccc2Cl)cs1)c1cc(-c2ccc(Cl)cc2)nc2ccc(Cl)cc12`, the growth in the assay with NCI-H23 lung is 28.8%; in the assay with NCI-H226 lung, 72.7%; in the assay with NCI-H322M lung, 90.8%; in the assay on HOP-62 NSCLC, 28.5%; with NCI-H460 lung, 96.3%; in the assay on NCI-H522 lung, 57.8%. Besides, the growth with A549/ATCC NSCLC was 92.7%; in the assay with 786-0 renal, 23.5%; with COLO 205 colon, 94.3%; with DU-145 prostate it was 32%.

On to `O=C1c2ccc3c4c(ccc(c24)C(=O)N1CCNCc1ccccc1)C(=O)N(CCNCc1ccccc1)C3=O`, for which the growth was -49.4% (active) in the assay with NCI-H23 lung; 115% with NCI-H226 lung; -43% (active) in the assay with NCI-H322M lung; 95.6% in the assay with HOP-62 NSCLC; -26.7% (active) in the assay on NCI-H460 lung; -51.2% (active) with NCI-H522 lung. The growth in the assay on A549/ATCC NSCLC was 12.8%; in the assay on 786-0 renal it was 52.4%; with COLO 205 colon it was 24.1%; in the assay with DU-145 prostate, 20.7%.

On to `O=C1ON=[N+](c2ccc(Cc3ccc([N+]4=NOC(=O)C4CN4CCOCC4)cc3)cc2)C1CN1CCOCC1` (stereo not given), for which the growth was 62.1% in the assay with NCI-H23 lung; 85.5% with NCI-H226 lung; 82.5% in the assay on NCI-H322M lung; 77% in the assay on HOP-62 NSCLC; 82.9% in the assay with NCI-H460 lung; 37% in the assay with NCI-H522 lung. Moreover, the growth in the assay on A549/ATCC NSCLC was 69.1%; in the assay on 786-0 renal, 74%; in the assay on COLO 205 colon, 99.9%; with DU-145 prostate it was 101%.

Regarding `COc1cc(/C=C\c2cc(OC)c(OC)c(OC)c2)cc(NS(=O)(=O)c2ccc(Cl)cc2)c1OC`, the growth is 41% in the assay with NCI-H23 lung; 33.9% in the assay on NCI-H226 lung; 48.7% with NCI-H322M lung; 60.2% in the assay on HOP-62 NSCLC; 13.8% with NCI-H460 lung; -9.34% (active) in the assay on NCI-H522 lung. Moreover, the growth with A549/ATCC NSCLC was 25.3%; with 786-0 renal it was 39.3%; in the assay with COLO 205 colon it was -4.81% (active); with DU-145 prostate it was 19.8%.

Take `COc1cc2nc(Nc3cccc(C(=O)O)c3)nc(N)c2cc1OC`: the growth is 128% in the assay with NCI-H23 lung; 91.4% in the assay with NCI-H226 lung; 126% in the assay on NCI-H322M lung; -37.3% (active) in the assay on HOP-62 NSCLC; 108% with NCI-H460 lung; 87.4% in the assay on NCI-H522 lung. The growth in the assay on A549/ATCC NSCLC is 104%; in the assay with 786-0 renal it was -9.99% (active); in the assay on COLO 205 colon, 111%; with DU-145 prostate, 102%.

For `CCOC(=O)N1C=CC2C=CC1C1C=CC=CC2N1C(=O)OCC` (stereo not given), the growth in the assay with NCI-H23 lung was 108%; in the assay on NCI-H226 lung, 91%; in the assay with NCI-H322M lung, 106%; in the assay on HOP-62 NSCLC, 106%; in the assay with NCI-H460 lung, 103%; in the assay on NCI-H522 lung, 89.3%. Moreover, the growth with A549/ATCC NSCLC is 94.8%; in the assay with 786-0 renal, 105%; with COLO 205 colon it was 117%; in the assay on DU-145 prostate, 112%.

Turning to `O=C(O)c1ccc(P(=O)(O)O)c([N+](=O)[O-])c1`, the growth with NCI-H23 lung was 115%; in the assay with NCI-H226 lung, 94.4%; with NCI-H322M lung, 102%; in the assay with HOP-62 NSCLC, 101%; in the assay with NCI-H460 lung, 103%; with NCI-H522 lung it was 99.1%. Besides, the growth with A549/ATCC NSCLC is 93%; in the assay with 786-0 renal, 110%; in the assay with COLO 205 colon it was 112%; with DU-145 prostate it was 108%.

Turning to `COC(=O)C(=C\c1ccc2c(c1)OCO2)/C(=C/c1ccc2c(c1)OCO2)C(=O)OC`, the growth in the assay with NCI-H23 lung was 92.4%; in the assay on NCI-H226 lung, 97.8%; in the assay on NCI-H322M lung, 96.9%; in the assay with HOP-62 NSCLC, 102%; with NCI-H460 lung, 112%; in the assay with NCI-H522 lung, 86%. The growth with A549/ATCC NSCLC was 101%; with 786-0 renal, 98.1%; in the assay on COLO 205 colon it was 102%; in the assay on DU-145 prostate, 103%.

As for `COc1ccccc1CNCCN1C(=O)c2ccc3c4c(ccc(c24)C1=O)C(=O)N(CCNCc1ccccc1OC)C3=O`, the growth was -70.5% (active) in the assay with NCI-H23 lung; -74.7% (active) with NCI-H226 lung; -65.4% (active) in the assay on NCI-H322M lung; -79.8% (active) in the assay on HOP-62 NSCLC; -91.3% (active) in the assay with NCI-H460 lung; -83.4% (active) in the assay on NCI-H522 lung. The growth was -93% (active) in the assay with A549/ATCC NSCLC, -82.4% (active) with 786-0 renal, -97.5% (active) with COLO 205 colon and -100% (active) with DU-145 prostate.
